# Source: PubChem
# An excerpt weighted towards active compounds, which were near 8% of everything screened.
# Cav3 T inh = Cav3.2 calcium influx blockers – cell-based, Fluo-4 calcium fluorescence, FDSS, MLSMR library, primary screen | Cav3.2-expressing cells; stronger effect = lower value | B-score at 10 µM | 4% of 100,000 active | AID 449739, 2010;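 active = single-dose well whose peak fluorescence ratio is a statistical outlier from its plate by either plate-standardised score or position-corrected B-score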
# Pyk2 oligo antag = antagonists of Pyk2 self-association, primary screen, Q293 cells, FERM NanoBiT luminescence, HTS | Protein-tyrosine kinase 2-beta (Homo sapiens), Q14289 | stronger effect = lower value | z-score (the deposit names both 25 µM and 10 µM) | 0.83% of 99,000 active;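 active = Z-score of -3 or lower, scaled per plate to the spread of control and sample wells; inactive = z-score above -3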;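 also: negative z-score means lost luminescence so less FERM oligomerization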
# Target sequence (Q14289 whole entry, looked up): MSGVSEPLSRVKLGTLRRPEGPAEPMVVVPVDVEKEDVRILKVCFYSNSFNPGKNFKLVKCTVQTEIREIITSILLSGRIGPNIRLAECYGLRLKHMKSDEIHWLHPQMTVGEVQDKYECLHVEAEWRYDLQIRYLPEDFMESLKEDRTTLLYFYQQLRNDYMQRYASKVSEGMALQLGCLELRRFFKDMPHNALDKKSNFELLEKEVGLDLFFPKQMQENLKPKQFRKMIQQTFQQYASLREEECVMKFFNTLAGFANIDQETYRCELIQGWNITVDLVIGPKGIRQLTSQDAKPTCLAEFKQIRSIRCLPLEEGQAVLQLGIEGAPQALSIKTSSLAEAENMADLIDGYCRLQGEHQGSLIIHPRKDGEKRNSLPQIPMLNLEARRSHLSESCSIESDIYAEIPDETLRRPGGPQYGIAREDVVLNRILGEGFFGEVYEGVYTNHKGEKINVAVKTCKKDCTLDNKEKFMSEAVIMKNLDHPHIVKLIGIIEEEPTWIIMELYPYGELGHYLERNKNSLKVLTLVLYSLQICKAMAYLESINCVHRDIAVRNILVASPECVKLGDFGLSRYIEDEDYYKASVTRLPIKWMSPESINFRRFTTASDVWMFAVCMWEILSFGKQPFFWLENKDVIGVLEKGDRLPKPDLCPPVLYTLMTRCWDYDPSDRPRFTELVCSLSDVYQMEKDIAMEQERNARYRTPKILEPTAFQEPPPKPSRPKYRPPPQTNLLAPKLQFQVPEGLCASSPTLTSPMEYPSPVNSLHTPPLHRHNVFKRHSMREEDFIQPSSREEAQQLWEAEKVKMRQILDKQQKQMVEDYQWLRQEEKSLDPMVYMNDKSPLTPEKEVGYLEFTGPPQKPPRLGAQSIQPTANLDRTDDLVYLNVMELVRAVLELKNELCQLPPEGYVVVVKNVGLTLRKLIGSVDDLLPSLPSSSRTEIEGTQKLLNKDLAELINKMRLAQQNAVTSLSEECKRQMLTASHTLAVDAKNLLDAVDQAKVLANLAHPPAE
# PostGolgi ctrl = growth inhibition of yeast control strain, primary screen, counter-screen for post-Golgi transport modulator project; efflux-deficient yeast background strain, growth absorbance A615, 16 h; inhibition, % at 10 µM; 5% of 98,000 active
# PostGolgi yeast = phenotypic screen on post-Golgi transport, primary screen | post-Golgi transport phenotypic cell assay | 0.9% of 98,000 active | inhibition, % at 10 µM | AID 739, 2007;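 also: yeast cells grown in 1536-well plates; yeast grown about 18 h at 30C before absorbance read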
# Active calls of the source: *; · = not tested or not shown; ! = not active in a repeat. Rule as the data show it, unless noted: active = inhibition above about 30%; inactive = the rest.
SMILES,Cav3 T inh,Pyk2 oligo antag,PostGolgi ctrl,PostGolgi yeast
CCC(SC1=N/C(=C/c2ccccc2OC)C(=O)N1c1ccccc1)C(=O)Nc1cc(C)on1 (stereo not given),-4.84*,-1.54,5.5,2.3
CSc1ncccc1C(=O)OCc1ccccc1,-1.01,-0.57,-4.4,-8.1
Cc1ccc(C(=O)CC2(O)C(=O)N(Cc3ccc4c(c3)OCO4)c3ccccc32)cc1 (stereo not given),-7.53*,0.2,1.3,-3.0
Cc1cc(NC(=O)CSc2nc(CCC3CCCC3)nc3ccccc23)no1,-8.74*,-0.48,22.0,-0.5
CCOc1ccc(Nc2cc(=O)oc3ccccc23)cc1,1.01,-0.13,48.3*,-0.8
Clc1ccc(-n2ncc3c(NCc4cccs4)ncnc32)cc1,-0.0168,-0.1,-13.1,-2.4
COc1ccc(C(CC(=O)Nc2ccc(F)cc2)c2ccccc2)cc1 (stereo not given),-6.18*,-1.98,17.3,1.2
O=C(NC(=S)NNC(=O)c1cccs1)c1ccc(Br)o1,-7.36*,0.52,3.5,2.4
CCNC(=S)N(Cc1ccccc1)Cc1nc2ccccc2c(=O)[nH]1,·,-0.79,·,·
COc1cc(CNCCc2c[nH]c3ccccc23)ccc1OCc1ccc(F)cc1,-0.705,0.44,40.6*,-0.9
O=C1CC(c2ccc(F)cc2)Cc2nc(NCC3CCCO3)ncc21 (stereo not given),-0.0742,0.58,2.9,6.0
O=[N+]([O-])c1ccc2nc(-c3ccccc3)n(OCc3ccc(Cl)cc3)c2c1,-4.45*,-0.98,16.1,-2.6
CC(C)c1ccc(-c2nc(N3CCCC3)nc3n[nH]c(N)c23)cc1,-0.147,-0.93,-1.6,-5.8
O=C(Nc1sc2c(c1C(=O)NCC1CCCO1)CCCC2)c1cccs1 (stereo not given),-0.28,-0.86,68.3*,86.5*
O=C(CN1CCC(C(O)(c2ccccc2)c2ccccc2)CC1)Nc1ccccc1,-2.36*,-1.32,-2.6,14.6
CCOc1ccc(CNC(=O)CCCOc2cc(=O)n(C)c3ccccc23)cc1,·,1.66,8.0,-1.3
Cc1cc(C(=O)Nc2c(C)nn(Cc3ccccc3Cl)c2C)no1,-0.273,0.28,-0.9,-6.8
COc1ccccc1OCCSc1nnnn1-c1ccc(C)cc1,-5.01*,·,16.4,1.5
CCNc1ccc2c(Cl)cc(=O)oc2c1,·,·,2.2,-2.0
COc1ccc(C(C(=O)NC2CCCC2)N(Cc2ccccc2)C(=O)CNC(=O)c2ccco2)cc1 (stereo not given),-1.93,-0.49,5.6,-1.9
c1ccc(CN(CC2=NCCN2)c2ccccc2)cc1,-2.79*!,·,·,·
Cn1cc(SCC(=O)Nc2ccc3c(c2)OCCO3)c2ccccc21,-0.848,·,2.6,1.3
COc1ccc(Oc2cn[nH]c2-c2ccc(O)cc2O)cc1,-5.95*,-3.55*,7.7,3.6
CCC(Sc1nc2ccccc2s1)C(=O)Nc1cc(C)on1 (stereo not given),-2.64,0.82,·,·
Cc1ccc2c(COC(=O)C3=COCCO3)cc(=O)oc2c1,-0.556,-0.27,-1.2,27.1
SMILES,Cav3 T inh,Pyk2 oligo antag,PostGolgi ctrl,PostGolgi yeast
CCOC(=O)C1CCCN(C(=O)CCn2nc(-c3ccccc3)ccc2=O)C1 (stereo not given),·,-0.39,5.6,4.8
CCN1CCc2nc(NC(=O)c3ccccc3)sc2C1,·,1.32,4.3,1.4
Cc1ccc(S(=O)(=O)N2CCC(=O)N(CCOCc3ccc(Cl)cc3)CC2)cc1,-0.998,·,·,·
COc1ccccc1-c1nnc(SCC(=O)Nc2ccc(Cl)cc2Cl)o1,-0.4,1.3,8.1,1.4
CSc1nc2ccccc2n1Cc1c(Cl)cccc1Cl,-3.74,-0.18,34.3*,4.9
CC(=O)Nc1cccc(NC(=O)CSc2nnc(Cc3cccn3C)n2-c2ccc(C)cc2)c1,-3.65,0.45,8.2,-4.6
O=C(NCc1ccco1)c1cnn2c1NC(c1ccc(Br)cc1)CC2C(F)(F)F (stereo not given),-4.52,-0.81,37.5*,-3.2
O=C(O)c1ccc(-n2nnnc2SCc2ccccc2F)cc1,-4.06*,·,-5.3,-4.0
COc1ccc(C)cc1NC(=O)CSc1nnc(CC(=O)Nc2ccccc2C)n1C,-0.318,0.17,14.8,-2.4
COc1ccc(OC)c(C(O)c2coc3ccc(O)c(CN4CCOCC4)c23)c1 (stereo not given),1.6,0.83,0.6,-3.2
CCc1c(C#N)c(SCCC(=O)Nc2ccc(OC)cc2)nc2c1C(=O)CC(C)(C)C2,-1.07,-3.09*,4.8,-3.2
Cc1ccc(NC(=O)C2(c3ccccc3)CC2(Cl)Cl)cc1C (stereo not given),·,-3.23*,19.7,2.2
COc1ccc(CN2CCN(c3ncccn3)CC2)c(OC)c1,·,-0.08,41.8*,-3.9
CCC(C)Nc1nc(SC(C(C)=O)C(C)=O)nc(N(C)C)n1 (stereo not given),-2.16,0.21,16.7,3.2
CCC(C)(C)n1nnnc1C(c1cc2cc3c(cc2[nH]c1=O)OCO3)N1CCN(C)CC1 (stereo not given),0.144,0.17,0.3,30.3*
COCCn1c(=NC(=O)c2ccc(S(=O)(=O)N3CCc4ccccc4C3)cc2)sc2cc(OC)ccc21,·,0.49,·,·
COc1ccc(S(=O)(=O)Nc2cc(C(C)C)c(O)cc2C)cc1,-4.82*,-2.38,2.6,-7.8
C=CCn1c(CSc2nc3ccccc3s2)nnc1SCC(=O)NCc1ccccc1,-4.31*,0.85,14.7,-3.1
COc1cccc(Cn2nnc(C(=O)NCc3ccccc3Cl)c2N)c1,-3.91*,·,20.5,-5.5
CCCn1nc(-c2ccccc2)c2nc3ccccc3nc21,-2.19,·,4.1,-6.0
CCOc1nc(SCCOc2ccccc2)nc(N(C)C)n1,-3.03,-1.13,5.2,40.7*
c1ccc(-c2nc(-c3ccncc3)no2)cc1,-0.000155,0.19,10.0,4.0
c1ccc(CC2=NCCN2)cc1,0.438,·,-3.9,-6.6
O=C1c2ccccc2C(=O)N1CCCc1nc(-c2ccncc2)no1,0.822,0.26,36.0*,1.1
COC(=O)c1sccc1-n1cccc1C(=O)NCc1ccccc1,1.3,-0.54,0.9,9.2
SMILES,Cav3 T inh,Pyk2 oligo antag,PostGolgi ctrl,PostGolgi yeast
N#Cc1c(-c2ccco2)nc(SCc2ccc(F)cc2)[nH]c1=O,-4.54*,-1.31,1.2,-8.1
COc1ccc(OCC(O)Cn2cnc(-c3ccc(Br)cc3)c2)cc1 (stereo not given),0.681,-0.27,·,·
CCc1nc(C)cn1S(=O)(=O)c1cc(C)c(OC)c(C)c1C,0.326,0.71,18.5,13.2
Cc1cccc(N(C)C(=O)CCS(=O)(=O)c2cccc3nonc23)c1,1.59,1.61,-4.6,25.9
Nc1cc(-c2ccc(Cl)cc2)nn1S(=O)(=O)c1cccc2nsnc12,-6.4*,·,65.7*,58.0*
CCN(CC)c1ccc(C(=O)OCc2cc(=O)oc3cc(O)ccc23)cc1,-0.863,-3.11*,4.0,-5.3
COCCOc1ccc(C(F)(F)F)cc1Nc1nc2ccccc2o1,-1.37,-1.13,54.1*,-2.7
